# Assay outcomes (PubChem)
# A selection: hits, their analogues and other compounds. The true share with any hit is near 0.86%.
# BJeLR viab HTS: compounds reducing viability of BJeLR cells; BJeLR fibroblasts viability, CellTiterGlo ATP luminescence, 48 h; HRASV12, hTERT and SV40 LT/ST transformed; viability loss activity score, % (no concentration beside the values); actives 0.64% (n = 30,000); in the data active = viability loss activity score above about 50%;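 also: higher score means fewer live cells and less ATP luminescence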
# A1 inhib: A1 inhibition; MEF A1-2A-BIM cells, caspase-Glo luminescence, 3 h; percent of clofoctol signal, DMSO as zero; caspase activation, % (test concentration not listed); actives 0.51% (n = 21,000); AID 2241;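 active = most replicate scores above 10, or exactly half above 10 with mean activity above 10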;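 also: effector caspase 3 and 7 activity cleaving a DEVD luciferin substrate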
# The depositor's hits bear a star; nt = no result shown.
SMILES,BJeLR viab HTS,A1 inhib
C[C@H]1CC[C@@H]2[C@@H](C)[C@H]3[C@H](C[C@H]4[C@@H]5CC=C6C[C@@H](O[C@@H]7O[C@H](CO)[C@H](O)[C@H](O[C@@H]8O[C@H](CO)[C@@H](O)[C@H](O)[C@H]8O)[C@H]7O[C@@H]7O[C@@H](C)[C@H](O)[C@@H](O)[C@H]7O)CC[C@]6(C)[C@H]5CC[C@]34C)N2C1,-0.7,-1.0
CCOC(=S)SCc1nc2ccccc2c(=O)n1-c1ccccc1,-10.0,0.2
CO[C@H]1[C@@H](O)[C@@H](C)O[C@@H](O[C@@H]2C=C3C(OC(C)=O)CC4(O)C(CC[C@]5(C)[C@@H](C6=CC(=O)OC6)CC[C@]45O)[C@@]3(C)CC2)[C@@H]1O (stereo partly drawn),114.9*,0.6
c1cncc(C2Nc3ccccc3-n3cccc32)c1 (stereo not drawn),-3.0,0.0
COc1cc([C@@H]2c3cc4c(cc3[C@H](OC(C)=O)[C@H]3COC(=O)[C@@H]23)OCO4)cc(OC)c1OC,33.5,0.6
COc1ccc2c(c1OC)CN1CCc3cc4c(cc3C1C2)OCO4 (stereo not drawn),3.1,-0.7
Fc1ccc(Sc2c(F)c(F)nc(N3CCNCC3)c2F)cc1,0.1,2.4
COc1ccc(CN2CCN(Cc3ccccc3C)CC2)cc1,-1.7,1.2
Cc1cc(OCc2c(F)cccc2Cl)c2c3c(c(=O)oc2c1)CCCC3,-1.1,0.6
CCOC(=O)c1c(C)n(C(C)C)c2ccc(OC(=O)c3ccccc3)cc12,-3.8,0.8
c1cncc(C2N=C(c3cnccn3)NN2)c1 (stereo not drawn),-4.2,-3.2
COC[C@H]1OC(=O)c2coc3c2[C@@]1(C)C1=C(C3=O)[C@@H]2CCC(=O)[C@@]2(C)C[C@H]1OC(C)=O,4.1,61.9*
COc1cc([C@@H]2c3cc4c(cc3[C@@H](O)C3COC(=O)C32)OCO4)cc(OC)c1O (stereo partly drawn),50.0*,3.0
CO/C1=C/C(C)=C/[C@@H](C)[C@@H](O)[C@@H](C)C/C(C)=C/C=C\[C@H](OC)[C@@H]([C@@H](C)[C@@H](O)[C@H](C)[C@@]2(O)C[C@@H](O)[C@H](C)[C@@H](C(C)C)O2)OC1=O,52.1*,0.2
c1ccc2c(CNCCc3c[nH]c4ccccc34)cccc2c1,9.1,-0.1
C/C=C(/C)C(=O)O[C@H]1C(C)=C2[C@H]([C@@H]1OC(=O)CCCCCCC)[C@@](C)(OC(C)=O)C[C@H](OC(=O)CCC)[C@@]1(O)[C@H]2OC(=O)[C@@]1(C)O,33.1,12.0*
C[C@@H]1C(=O)O[C@H]2[C@H]1CC[C@@]1(C)C=CC(=O)[C@@]3(C)O[C@@]213,7.0,0.4
COc1ccc2c(c1OC)C(=O)O[C@H]2[C@H]1c2cc3c(cc2CCN1C)OCO3,-6.1,1.4
CC1C/C=C/C2C3OC3(C)C(C)C3C(Cc4ccccc4)NC(=O)C23OC(=O)O/C=C/C(C)(O)C1=O (stereo not drawn),2.8,16.0*
CN1C(=O)NC(=O)/C(=C\C=C\c2ccco2)C1=O,-2.7,-0.1
CCOc1cc(CN2CCN(C(=O)COc3ccc(C)cc3)CC2)ccc1OC,-2.8,0.1
CCC(C)[C@H]1C(=O)O[C@H](C(C)C)C(=O)N(C)[C@@H](C(C)CC)C(=O)O[C@H](C(C)C)C(=O)N(C)[C@@H](C(C)CC)C(=O)O[C@H](C(C)C)C(=O)N1C (stereo partly drawn),90.5*,86.1*
C[C@H]1CC[C@@H]2[C@@H](C)[C@H]3[C@H](C[C@H]4[C@@H]5CC=C6CC(O[C@@H]7O[C@H](CO)[C@@H](O)[C@H](O[C@@H]8O[C@H](CO)[C@@H](O)[C@H](O)[C@H]8O)[C@@H]7O[C@@H]7O[C@@H](C)[C@H](O)[C@@H](O)[C@H]7O)CC[C@]6(C)[C@H]5CC[C@]34C)N2C1 (stereo partly drawn),80.9*,-1.9
CCOC(=O)c1cc(C(C)(C)C)nc(OC(=O)N(C)C)c1C#N,0.0,-0.4
CN(C)c1ccc(/C=C/C=C2/C(=O)NC(=O)N(c3ccccc3)C2=O)cc1,60.0*,nt
SMILES,BJeLR viab HTS,A1 inhib
COc1cc(C2c3cc4c(cc3CC3COC(=O)C32)OCO4)cc(OC)c1OC (stereo not drawn),63.9*,2.8
COc1ccc2c(c[n+](C)c3c4cc5c(cc4ccc23)OCO5)c1OC,78.9*,161.3*
C=CC/C=C\C/C=C\CCCCCCCc1cc(O)cc(O)c1,nt,-0.2
C/C=C(\C)C(=O)OC1C(C)=C2C(C1OC(=O)CCCCCCC)C(C)(OC(C)=O)CC(OC(=O)CCC)C1(O)C2OC(=O)C1(C)O (stereo not drawn),15.0,2.3
Cc1ccc(CN(C)C)c(OC(=O)N(C)C)c1,0.7,-0.3
c1ccc(C2N3CCCN2CC3)cc1 (stereo not drawn),-4.8,0.3
